{"source": "PubChem BioAssay (NCI)", "note": "Compounds without any hit were thinned out: in the full panel of roughly 83,000, 20% have a hit.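 Compound tested at a single concentration for 48 hours in 96-well plates; a percent growth value below 10 was scored as active.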 Values without a mark were called inactive. Activity calls are given as the source filed them.", "data": [{"test_system": "COLO 205 colon", "assay": "NCI-60 one-dose screen, 48 h (100 = growth as untreated, 0 = no growth, -100 = all killed)", "details": "10 µM unless noted", "values": [{"smiles": "CCC1CCc2nc3sc(C(=O)Nc4ccccc4F)c(N)c3cc2C1", "note": "(stereo unspecified)", "growth": "64.2%"}, {"smiles": "Cc1nn(-c2ccc(Cl)cc2)c(=O)n1CCOc1ccccc1Cl", "growth": "101%"}, {"smiles": "COc1cc(/C=C2\\CCCC3=C2NC(C)=NC3c2cc(OC)c(OC)c(OC)c2)cc(OC)c1OC", "note": "(stereo unspecified)", "growth": "19.2%"}, {"smiles": "c1ccc([P+](CCC[P+](c2ccccc2)(c2ccccc2)c2ccccc2)(c2ccccc2)c2ccccc2)cc1", "growth": "45.4%"}, {"smiles": "CC1=C(C#N)C(C)(C)C(C#N)=C(C)N1", "growth": "115%"}, {"smiles": "COc1cc(C(=O)OCCCCCCCCCCC[P+](c2ccccc2)(c2ccccc2)c2ccccc2)ccc1O", "growth": "-84.1% (active)"}, {"smiles": "Nc1c(C(=O)Nc2ccccc2)sc2nc3c(cc12)CCCCC3", "growth": "9.29% (active)"}, {"smiles": "COc1cccc(C2CC(=O)Nc3c2c(C)nn3-c2nc3ccccc3[nH]2)c1OC", "note": "(stereo unspecified)", "growth": "98.1%"}, {"smiles": "COc1cc(C(=O)/C=C/c2cc(C(=O)c3cc(OC)c(OC)c(OC)c3)ccc2OC)ccc1N", "growth": "-58.8% (active)"}, {"smiles": "COc1ccc(NC(=O)c2cc3ccccc3nc2Nc2cc(OC)c(OC)c(OC)c2)cc1", "growth": "76.7%"}, {"smiles": "O=S(=O)(O)CCl", "growth": "113%"}, {"smiles": "O=C(CN1CCOCC1)Nc1ccc(-c2nc3ccccc3s2)cc1", "growth": "115%"}, {"smiles": "COc1cc(/C=C\\c2cc(OC)c(OC)c(OC)c2)cc(N/C=C\\C(=O)c2c[nH]c3ccccc23)c1OC", "growth": "-77.2% (active)"}, {"smiles": "CC(C)C[C@H](NC(=O)[C@@H](Cc1ccccc1)n1ccc(Nc2ccccc2)cc1=O)B(O)O", "growth": "13.8%"}, {"smiles": "Cc1ccc2c(c1)C(=O)C(c1c(-c3[nH]c(=O)c4ccc(C)cc4c3O)c(O)c3ccccc3c1O)=NC2=O", "growth": "69.9%"}, {"smiles": "C=CCn1c(C)nc2ccc(Nc3nc(Nc4ccc(F)cc4)nc4ccccc34)cc21", "growth": "43.7%"}, {"smiles": "COc1ccccc1CNCCCN1C(=O)c2ccc3c4c(ccc(c24)C1=O)C(=O)N(CCCNCCCCNCCCCN)C3=O", "growth": "-45.4% (active)"}, {"smiles": "COc1ccc2c(c1)C(=O)/C(=C/c1ccc(O)cc1)O2", "growth": "24.8%"}, {"smiles": "COc1ccc(-c2cn[nH]c2-c2cc(OC)c3c(c2)OCO3)cc1", "growth": "-44.2% (active)"}, {"smiles": "CCCCCCCCCCCCNC(=S)N/N=C/c1ccc(Cl)c(Cl)c1", "growth": "106%"}, {"smiles": "O=C1Nc2ccc(Br)cc2C1=N/C=c1\\[nH]c(=O)/c(=C/c2ccc(Cl)cc2)s1", "growth": "102%"}, {"smiles": "O=C(CNc1c(Cl)cccc1Cl)Nc1ccc(-c2nc3ccccc3s2)cc1", "growth": "87.7%"}, {"smiles": "CCn1c(=O)c2c(=O)c3c4c(oc3oc2c2ccccc21)C(=O)c1ccccc1C4=O", "growth": "110%"}, {"smiles": "CN1CCN(c2ccc3cc(-c4nc5ccccc5[nH]4)c(=O)oc3c2)CC1", "growth": "92.4%"}, {"smiles": "COc1ccc(OC)c(C(=O)c2oc3ccc(Br)cc3c2N)c1", "growth": "-16.1% (active)"}, {"smiles": "Cc1ccc(Cn2c(-c3nonc3N)nc3ccccc32)cc1", "growth": "80%"}, {"smiles": "Cc1ccc(S(=O)(=O)NCCCNc2nccc(-c3c(-c4ccccc4)nc4sccn34)n2)cc1", "growth": "46.6%"}, {"smiles": "COC1=CC(c2ccc[nH]2)=N/C1=C\\c1[nH]c(C)c(C(=O)CCCCC(=O)Oc2ccc3c(c2)CCC2C3CC[C@]3(C)[C@@H](O)CC[C@@H]23)c1C", "note": "(stereo partly specified)", "growth": "94.6%"}, {"smiles": "Cc1cccc(NC(=O)c2sc3nc4c(cc3c2N)CCC4)c1C", "growth": "6.68% (active)"}, {"smiles": "Nc1c(C(=O)Nc2c(Cl)cccc2Cl)sc2nc3c(cc12)CCCCC3", "growth": "45.3%"}, {"smiles": "COc1cc(OC)c(C(=O)/C=C/c2ccc(C(F)(F)F)cc2)c(OC)c1", "growth": "86.9%"}, {"smiles": "Cn1c(-c2nonc2NC(=O)c2ccc(F)cc2)nc2ccccc21", "growth": "117%"}, {"smiles": "CCOC(=O)C1=C(CSC(=S)N(C2CCCCC2)C2CCCCC2)N(C)C(=O)NC1c1ccccc1", "note": "(stereo unspecified)", "growth": "60.6%"}, {"smiles": "COC12CC(=O)C(C(C)=O)=C(O)C1(C)c1c(O)c(C)c(O)c(C(C)=O)c1O2", "note": "(stereo unspecified)", "growth": "99.8%"}, {"smiles": "COc1ccc(C2=CC(c3ccc(Oc4ccnc5cc(Cl)ccc45)c(OC)c3)c3c(nc(OC)[nH]c3=O)N2)cc1", "note": "(stereo unspecified)", "growth": "102%"}, {"smiles": "COc1ccc(Cn2cc(COc3cc(/C=C/C(=O)c4cc(OC)c(OC)c(OC)c4)ccc3OC)nn2)cc1", "growth": "81.9%"}, {"smiles": "O=C(Nc1ccc(OCc2nnc(-c3ccc(Cl)cc3)o2)c(F)c1)Nc1ccc(Cl)c(Cl)c1", "growth": "70.3%"}, {"smiles": "O=C(CNc1ccc(Cl)cc1)Nc1ccc(-c2nc3ccccc3s2)cc1", "growth": "47%"}]}, {"test_system": "DU-145 prostate", "assay": "NCI-60 one-dose screen, 48 h (100 = growth as untreated, 0 = no growth, -100 = all killed)", "details": "10 µM unless noted", "values": [{"smiles": "CCC1CCc2nc3sc(C(=O)Nc4ccccc4F)c(N)c3cc2C1", "note": "(stereo unspecified)", "growth": "55.8%"}, {"smiles": "Cc1nn(-c2ccc(Cl)cc2)c(=O)n1CCOc1ccccc1Cl", "growth": "110%"}, {"smiles": "COc1cc(/C=C2\\CCCC3=C2NC(C)=NC3c2cc(OC)c(OC)c(OC)c2)cc(OC)c1OC", "note": "(stereo unspecified)", "growth": "4.92% (active)"}, {"smiles": "c1ccc([P+](CCC[P+](c2ccccc2)(c2ccccc2)c2ccccc2)(c2ccccc2)c2ccccc2)cc1", "growth": "86.7%"}, {"smiles": "CC1=C(C#N)C(C)(C)C(C#N)=C(C)N1", "growth": "106%"}, {"smiles": "COc1cc(C(=O)OCCCCCCCCCCC[P+](c2ccccc2)(c2ccccc2)c2ccccc2)ccc1O", "growth": "10.6%"}, {"smiles": "Nc1c(C(=O)Nc2ccccc2)sc2nc3c(cc12)CCCCC3", "growth": "4.69% (active)"}, {"smiles": "COc1cccc(C2CC(=O)Nc3c2c(C)nn3-c2nc3ccccc3[nH]2)c1OC", "note": "(stereo unspecified)", "growth": "76.5%"}, {"smiles": "COc1cc(C(=O)/C=C/c2cc(C(=O)c3cc(OC)c(OC)c(OC)c3)ccc2OC)ccc1N", "growth": "26.7%"}, {"smiles": "COc1ccc(NC(=O)c2cc3ccccc3nc2Nc2cc(OC)c(OC)c(OC)c2)cc1", "growth": "66.3%"}, {"smiles": "O=S(=O)(O)CCl", "growth": "109%"}, {"smiles": "O=C(CN1CCOCC1)Nc1ccc(-c2nc3ccccc3s2)cc1", "growth": "109%"}, {"smiles": "COc1cc(/C=C\\c2cc(OC)c(OC)c(OC)c2)cc(N/C=C\\C(=O)c2c[nH]c3ccccc23)c1OC", "growth": "41.7%"}, {"smiles": "CC(C)C[C@H](NC(=O)[C@@H](Cc1ccccc1)n1ccc(Nc2ccccc2)cc1=O)B(O)O", "growth": "35.3%"}, {"smiles": "Cc1ccc2c(c1)C(=O)C(c1c(-c3[nH]c(=O)c4ccc(C)cc4c3O)c(O)c3ccccc3c1O)=NC2=O", "growth": "-58.7% (active)"}, {"smiles": "C=CCn1c(C)nc2ccc(Nc3nc(Nc4ccc(F)cc4)nc4ccccc34)cc21", "growth": "74.1%"}, {"smiles": "COc1ccccc1CNCCCN1C(=O)c2ccc3c4c(ccc(c24)C1=O)C(=O)N(CCCNCCCCNCCCCN)C3=O", "growth": "9.88% (active)"}, {"smiles": "COc1ccc2c(c1)C(=O)/C(=C/c1ccc(O)cc1)O2", "growth": "109%"}, {"smiles": "COc1ccc(-c2cn[nH]c2-c2cc(OC)c3c(c2)OCO3)cc1", "growth": "12.4%"}, {"smiles": "CCCCCCCCCCCCNC(=S)N/N=C/c1ccc(Cl)c(Cl)c1", "growth": "116%"}, {"smiles": "O=C1Nc2ccc(Br)cc2C1=N/C=c1\\[nH]c(=O)/c(=C/c2ccc(Cl)cc2)s1", "growth": "102%"}, {"smiles": "O=C(CNc1c(Cl)cccc1Cl)Nc1ccc(-c2nc3ccccc3s2)cc1", "growth": "85.7%"}, {"smiles": "CCn1c(=O)c2c(=O)c3c4c(oc3oc2c2ccccc21)C(=O)c1ccccc1C4=O", "growth": "92.4%"}, {"smiles": "CN1CCN(c2ccc3cc(-c4nc5ccccc5[nH]4)c(=O)oc3c2)CC1", "growth": "112%"}, {"smiles": "COc1ccc(OC)c(C(=O)c2oc3ccc(Br)cc3c2N)c1", "growth": "16.3%"}, {"smiles": "Cc1ccc(Cn2c(-c3nonc3N)nc3ccccc32)cc1", "growth": "100%"}, {"smiles": "Cc1ccc(S(=O)(=O)NCCCNc2nccc(-c3c(-c4ccccc4)nc4sccn34)n2)cc1", "growth": "26.2%"}, {"smiles": "COC1=CC(c2ccc[nH]2)=N/C1=C\\c1[nH]c(C)c(C(=O)CCCCC(=O)Oc2ccc3c(c2)CCC2C3CC[C@]3(C)[C@@H](O)CC[C@@H]23)c1C", "note": "(stereo partly specified)", "growth": "30.6%"}, {"smiles": "Cc1cccc(NC(=O)c2sc3nc4c(cc3c2N)CCC4)c1C", "growth": "10.6%"}, {"smiles": "Nc1c(C(=O)Nc2c(Cl)cccc2Cl)sc2nc3c(cc12)CCCCC3", "growth": "70.4%"}, {"smiles": "COc1cc(OC)c(C(=O)/C=C/c2ccc(C(F)(F)F)cc2)c(OC)c1", "growth": "11.9%"}, {"smiles": "Cn1c(-c2nonc2NC(=O)c2ccc(F)cc2)nc2ccccc21", "growth": "107%"}, {"smiles": "CCOC(=O)C1=C(CSC(=S)N(C2CCCCC2)C2CCCCC2)N(C)C(=O)NC1c1ccccc1", "note": "(stereo unspecified)", "growth": "46.8%"}, {"smiles": "COC12CC(=O)C(C(C)=O)=C(O)C1(C)c1c(O)c(C)c(O)c(C(C)=O)c1O2", "note": "(stereo unspecified)", "growth": "90.2%"}, {"smiles": "COc1ccc(C2=CC(c3ccc(Oc4ccnc5cc(Cl)ccc45)c(OC)c3)c3c(nc(OC)[nH]c3=O)N2)cc1", "note": "(stereo unspecified)", "growth": "75.6%"}, {"smiles": "COc1ccc(Cn2cc(COc3cc(/C=C/C(=O)c4cc(OC)c(OC)c(OC)c4)ccc3OC)nn2)cc1", "growth": "88.5%"}, {"smiles": "O=C(Nc1ccc(OCc2nnc(-c3ccc(Cl)cc3)o2)c(F)c1)Nc1ccc(Cl)c(Cl)c1", "growth": "34.4%"}, {"smiles": "O=C(CNc1ccc(Cl)cc1)Nc1ccc(-c2nc3ccccc3s2)cc1", "growth": "70.2%"}]}]}
